From PubChem BioAssay
Rows were chosen to be rich in hits. Some 3.5% of all compounds tested hit in one or more screens of this group.
mHTT-CaM PPI inh – mutant huntingtin-calmodulin interaction inhibitors – biochemical, AlphaScreen, primary screen; P42858; AlphaScreen His-mHTT/GST-CaM binding, luminescence; inhibition, % at 15 µM; hit rate 3.6% among 190,000; AID 1671202, 2021;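 note: 0% = both proteins with DMSO and 100% = one protein alone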
Pf apPOL block – Pf-apPOL inhibitors, biochemical, fluorescence | inhibition, % at 10 µM | AID 1794808, 2022 | hit rate 0.25% among 210,000 | Recombinant Pf-apPOL, molecular beacon fluorescence, 1.5 h
* hit, by the source's call; i = inactive; . = not tested or not shown; ! = repeats disagree. Cut-off read from the data, not from the text of the source: active = inhibition above about 50%; inactive = the rest.

SMILES	mHTT-CaM PPI inh	Pf apPOL block
Cc1ccc(CN2CCc3nc(N4CCN(c5ccccc5)CC4)ncc3C2)cc1	28	3
Cc1ccc(C)c(N2CCN(C(=O)C3CCN(c4ccncc4)CC3)CC2)c1	0	-3
CCN(CCNC(=O)c1ccc2[nH]c3c(c2c1)CN(C(C)=O)CC3)c1ccccc1	68*	-4
COc1ccccc1C(=O)N1CCCC(c2ccnc(-c3cccc(F)c3)n2)C1 (stereo unspecified)	51*	-4
COc1ccccc1C(=O)Nc1cc(Br)cc2cccnc12	19	9
CC(C)c1ccc2oc(-c3cc(N)ccc3O)nc2c1	62*	-7
CC(C)C(=O)Oc1ccc2c(c1)OC(=Cc1cccs1)C2=O	39	-7
CCN(CC)c1ccc(C2N(c3cc(Cl)ccc3OC)C(=O)C3CCCN32)cc1 (stereo unspecified)	75*	-1
Cc1cccc(CNC(=O)C2CCN(c3cnn(Cc4ccccc4)c(=O)c3)CC2)c1	-2	-6
CCOC(=O)NNC(=S)Nc1ccc2c(c1)OCCO2	.	-3
COc1ccc(C2Oc3ccccc3C3=C2C(c2cccs2)n2ncnc2N3)cc1OC (stereo unspecified)	56*	-5
COCC(=O)Nc1ccc(Nc2ccccc2)cc1	47	-13
Oc1ccc(/C=C/c2nc(-c3ccccc3O)n(-c3ccccc3)n2)cc1	92*	6
Cc1cccc(NC(=O)N2CCOc3ccc(Cl)cc32)c1	-10	-2
COc1cccc(C=C2Oc3cc(C)cc(O)c3C2=O)c1	0	-1
CCN1C(=O)c2cccnc2Sc2cc(NC(=O)c3cccc(C)c3)ccc21	14	-7
C[C@@]12CCC=C[C@H]1[C@H](c1ccc(F)c(Br)c1)N(Cc1ccccc1)C2=O	100*	3
CCC(CC)NC(=O)c1cccc(OC)c1OC	-2	4
Cc1cccc(Nc2ccc(NCCNC(=O)c3ccccc3C(F)(F)F)nn2)n1	1	-8
CN1CCN(C(=O)c2csc(N3CCN(c4cccc(Cl)c4)CC3)n2)CC1	33	-1
CS(=O)(=O)N1CCN(C(=O)c2ccccc2)CC1	-5	-8
O=C(CN1C(=O)C(c2ccccc2)=NC12CCCCC2)Nc1cccc(Cl)c1	89*	-11
Cc1cccc(N2CCN(C(=O)c3ccc4c(c3)NC(=O)c3ccccc3S4)CC2C)c1 (stereo unspecified)	100*	-10
CC(=O)N1CCC2(CC1)N=C(c1ccccc1O)CC(c1ccccc1O)N2 (stereo unspecified)	47	-1
CCN1CCn2cc(C(=O)N3CCN(c4cccc(Cl)c4)CC3)nc2C1	53*	-5
SMILES	mHTT-CaM PPI inh	Pf apPOL block
CCOc1ccc(C(=O)Nc2c3c(nn2-c2cccc(Cl)c2)CSC3)cc1	1	-7
COc1ccc(-c2cn3c4c(=O)n(C)c(=O)n(C)c4nc3n2CCCO)cc1	-2	0
O=C(c1cccc2c1NC(c1ccc(Cl)cc1Cl)C1CC=CC21)N1CCCC1 (stereo unspecified)	-4	-4
O=C(NC1CCCc2ccccc21)C1CCN(S(=O)(=O)N2CCCCCC2)CC1 (stereo unspecified)	-3	-6
Cc1nc(-c2ccncc2)nc2c1CCC(=O)N2CCC1=CCCCC1	13	6
O=C(Nc1nnc(C2CC(=O)N(c3ccc(F)cc3)C2)o1)c1ccc(F)cc1 (stereo unspecified)	16	0
O=C(CCN1CCCCC1)Nc1c(-c2ccccc2)c2cc(Br)ccc2[nH]c1=O	99*	-9
COc1ccc(OC)c(Nc2nc3nonc3nc2Nc2ccc(F)cc2)c1	14	5
Cc1cc(Cl)ccc1NC(=O)CSc1cccc2cccnc12	18	-6
COc1ccccc1C(=O)Nc1ccc(C(=O)O)cc1	-3	-8
FC(F)(F)c1ccc(N2CCN(Cn3nnc4ccccc43)CC2)nc1	.	-1
O[C@H]1C[C@H](c2ccc(Cl)cc2)N(CC2CCCCC2)C[C@@H]1n1cc(C2CC2)nn1	80*	-9
O=[N+]([O-])c1cc(Br)c2nsnc2c1N1CCCCC1	77*!	-8
O=C(Nc1ccc2c(N3CCCCC3)ncnc2c1)c1ccccc1C(F)(F)F	17	-5
N#CC1=C(N)OC2=C(C(=O)CC(c3ccccc3)C2)C1c1ccccc1F (stereo unspecified)	14	-9
CCc1ccc(NC(=O)C(=O)NCc2ccc(F)cc2)cc1	-5	-12
CN(C)c1ccc(C(=O)N2CCCC(c3ccnc(Nc4ccc(F)cc4)n3)C2)cc1 (stereo unspecified)	88*	-3
CCOCCCNC(=O)c1c[nH]c2ccc(S(=O)(=O)N(C)c3ccc(Cl)cc3)cc2c1=O	24	-11
COc1cc(/C=C2/C(=O)N(c3ccccc3)N=C2C)ccc1OCc1ccccc1	10	-3
COc1c(I)cc(Cl)c2cccnc12	.	-4
O=Cc1ccc(-c2ccc([N+](=O)[O-])cc2)o1	5	-6
Cc1ccc(-n2c(=O)n(C3CC3)c(=O)c3c2ncn3Cc2cccc(F)c2)cc1	6	-4
COc1ccc(OCC2c3cc(OC)c(OC)cc3CCN2C(=O)c2ccc(C)cc2)cc1 (stereo unspecified)	77*	2
O=[N+]([O-])c1cc2c(cc1CN1CCN(c3cccc(Cl)c3)CC1)OCO2	77*	-2
CC(=O)Nc1ccc(CN2CCCCC2)cc1	-7	-5
